Assay results reported in the supplement of paper PMC9694430.
“And” between values parts separate entries of the source, which are not always exact repeats. Identical values can stand only once. Counter-ions that a name gives are not always drawn.

Assays:
Assay in all cases: thermal shift delta Tm vs DMSO control; higher = stronger stabilization (binding)
Conditions in all cases: 12.5 µM; protein concentration 2 µM
LOC_OS01G01410-cb001 = system: LOC_OS01G01410-cb001
In short: (§1)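 Compounds dissolved in DMSO were added to purified rice kinase domain constructs, which had been expressed in E. coli, for differential scanning fluorimetry. Each well held 19.5 μl of 2 μM kinase in 100 mM potassium phosphate pH 7.5, 150 mM NaCl, 10% glycerol and 5 × SYPRO Orange. Fluorescence was followed from 25°C to 95°C at a rate of 0.05°C/s. Shifts in Boltzmann-fitted melting temperature are triplicate means relative to DMSO-only protein.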

LOC_OS01G02750-cb003 = system: LOC_OS01G02750-cb003
In short: as §1

LOC_OS01G10900-cb004 = system: LOC_OS01G10900-cb004
In short: as §1

LOC_OS01G13800-cb001 = system: LOC_OS01G13800-cb001
In short: as §1

LOC_OS01G14860-cb001 = system: LOC_OS01G14860-cb001
In short: as §1

LOC_OS01G21960-cb002 = system: LOC_OS01G21960-cb002
In short: as §1

LOC_OS01G39600-cb002 = system: LOC_OS01G39600-cb002
In short: as §1

LOC_OS01G48390-cb002 = system: LOC_OS01G48390-cb002
In short: as §1

LOC_OS01G51400-cb002 = system: LOC_OS01G51400-cb002
In short: as §1

LOC_OS01G52050-cb004 = system: T1, LOC_OS01G52050-cb004
T1 sequence (whole entry): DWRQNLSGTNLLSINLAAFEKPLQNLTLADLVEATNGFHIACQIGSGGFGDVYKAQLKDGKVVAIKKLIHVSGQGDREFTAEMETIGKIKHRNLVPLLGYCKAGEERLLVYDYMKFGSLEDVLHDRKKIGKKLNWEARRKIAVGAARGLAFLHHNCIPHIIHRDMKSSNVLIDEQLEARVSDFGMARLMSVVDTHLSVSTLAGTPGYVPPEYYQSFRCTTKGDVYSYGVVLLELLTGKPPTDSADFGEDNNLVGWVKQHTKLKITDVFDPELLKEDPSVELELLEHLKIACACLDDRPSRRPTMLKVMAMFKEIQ
In short: as §1

Structure (SMILES) | thermal shift delta Tm (LOC_OS01G01410-cb001) | thermal shift delta Tm (LOC_OS01G02750-cb003) | thermal shift delta Tm (LOC_OS01G10900-cb004) | thermal shift delta Tm (LOC_OS01G13800-cb001) | thermal shift delta Tm (LOC_OS01G14860-cb001) | thermal shift delta Tm (LOC_OS01G21960-cb002) | thermal shift delta Tm (LOC_OS01G39600-cb002) | thermal shift delta Tm (LOC_OS01G48390-cb002) | thermal shift delta Tm (LOC_OS01G51400-cb002) | thermal shift delta Tm (LOC_OS01G52050-cb004)
CC(C)(O)CC(=O)NCCn1ccc2ncnc(Nc3ccc(Oc4cccc(C(F)(F)F)c4)c(Cl)c3)c21 | 1.78 °C | 3.42 °C | 1.92 °C | 0.44 °C | 1.32 °C | 1.64 °C | 3.99 °C | 2.26 °C | 1.72 °C | 4.47 °C
Cc1cc(Nc2nc(N[C@@H](C)c3ccc(F)cc3)c(C#N)cc2F)n[nH]1 | 4.59 °C | 1.83 °C | 0.46 °C | -0.07 °C | 5.09 °C | 1.28 °C | 4.3 °C | 5.61 °C | 0.07 °C | 0.63 °C
CCCNC(=O)c1cn2ncnc(Nc3cc(C(=O)NC4CC4)ccc3C)c2c1C | 0.17 °C | 0.08 °C | -0.05 °C | -0.27 °C | 0.01 °C | -0.06 °C | 0.07 °C | -0.01 °C | 0.04 °C | 0.26 °C
CCc1cncnc1N1CCN(Cc2nc3ccc(C(F)(F)F)cc3[nH]2)CC1 | 0.68 °C | 1.15 °C | 0.36 °C | 0.07 °C | 0.3 °C | 0.83 °C | -0.18 °C | 0.61 °C | 0.42 °C | 0.17 °C
CCCCCCCCCCCCCCCCn1cc[n+](Cc2ccccc2)c1C | -2.01 °C | -7.84 °C | -4.55 °C | -6.34 °C | -18.6 °C | -3.32 °C | -5.39 °C | -5.85 °C | -9.26 °C | -3.57 °C
Cc1c[nH]c2nc(Nc3ccc(N4CCN(C)CC4)c(F)c3)nc(-c3cccc(CC#N)c3)c12 | 6.3 °C | 6.99 °C | 3.64 °C | 0.12 °C | 5.41 °C | 4.45 °C | 9.35 °C | 5.5 °C | 1.14 °C | 13.5 °C
O=C(O)c1ccc2c3c1cccc3c(=O)n1c3ccccc3nc21 | 3.12 °C | 0.97 °C | 0.69 °C | 0.32 °C | 1.4 °C | 0.71 °C | 0.62 °C | 0.91 °C | 0 °C | 1.18 °C
CN1CCN(C2CCN(C(=O)Nc3cc(Oc4ccc(NC(=O)C5(C(=O)Nc6ccc(F)cc6)CC5)c(F)c4)ccn3)CC2)CC1 [Golvatinib (E7050)] | -0.03 °C | 1.21 °C | 0.95 °C | 0.07 °C | 0.62 °C | 0.11 °C | 0.93 °C | 2.98 °C | 0.51 °C | 0.09 °C
Cc1ccc(NC(=O)c2ccc(CN3CCN(C)CC3)cc2)cc1Nc1nccc(-c2cccnc2)n1 [Imatinib (STI571)] | 0.68 °C | 0 °C | 1.47 °C | -0.47 °C | 0.24 °C | -0.24 °C | -0.27 °C | 1.69 °C | 0.14 °C | 0.62 °C
Nc1nc2cc(-c3ccc4ncc(C(=O)N5CCOCC5)n4c3)ccc2o1 [Serabelisib (INK-1117,MLN-1117,TAK-117)] | 0.8 °C | 1.57 °C | 2.36 °C | 0.43 °C | 1.16 °C | 0.81 °C | 0.1 °C | 0.39 °C | 0.34 °C | 3.87 °C
COc1cc2/c(=N/c3ccc(Br)cc3F)nc[nH]c2cc1OCC1CCN(C)CC1 [Vandetanib (ZD6474)] | 1.05 °C | -0.06 °C | 0.86 °C | -0.25 °C | 0.15 °C | 0.02 °C | 0.47 °C | 1.67 °C | 0.15 °C | 1.36 °C
COc1ccc2c(c1)[C@]1(C[C@H]1c1ccc3c(/C=C/c4ccc(CN5C[C@@H](C)O[C@@H](C)C5)cc4)n[nH]c3c1)C(=O)N2 | 1.94 °C | 8.4 °C | 1.53 °C | -0.69 °C | 1.2 °C | 0.67 °C | 2.15 °C | 1.77 °C | 1.27 °C | 4.31 °C
CCCS(=O)(=O)Nc1ccc(F)c(C(=O)c2c[nH]c3ncc(-c4ccc(Cl)cc4)cc23)c1F [Vemurafenib (PLX4032, RG7204)] | 3.81 °C | 7.84 °C | 6.74 °C | 1.27 °C | 4.3 °C | 2.86 °C | 11.7 °C | 3.18 °C | 1.03 °C | 11.1 °C
COCCOc1cnc2ccn([C@H](C)c3nnc4c(F)cc(-c5cnn(C)c5)cn34)c(=O)c2c1 | 0.44 °C | 0.28 °C | 0.34 °C | -0.27 °C | 0.15 °C | 0.42 °C | -0.26 °C | 0.28 °C | 0.32 °C | 0.4 °C
C[C@@H]1CCN(C(=O)CC#N)C[C@@H]1N(C)c1ncnc2[nH]ccc12 | 0.9 °C and -0.07 °C | 0.59 °C and 1.29 °C | 1.82 °C and 1.15 °C | -0.91 °C and -0.21 °C | 0.33 °C and 0.19 °C | 0.43 °C and 0.81 °C | 1.17 °C and 1.71 °C | 1.08 °C and 0.82 °C | 0.59 °C and 0.38 °C | 0.05 °C and 0.04 °C
Cc1ccc(NC(=O)c2ccc(CN3CCN(C)CC3)cc2)cc1Nc1nccc(-c2cccnc2)n1 [Imatinib Mesylate (STI571)] | 1.08 °C | 0.88 °C | 1.18 °C | 0.6 °C | 0.15 °C | 0.23 °C | 0.07 °C | 0.86 °C | 0.08 °C | 0.02 °C
COc1cc2ncnc(Nc3ccc(Oc4ccccc4)cc3C)c2cc1OC | 0.68 °C | 0.9 °C | 0.3 °C | -0.47 °C | 0.22 °C | 0.26 °C | 0.05 °C | 0.79 °C | 0.08 °C | 2.07 °C
Cc1cc(Nc2ncnc3ccc(-c4ccc(CNCCS(C)(=O)=O)o4)cc23)ccc1Oc1ccn2ncnc2c1 [HER2-Inhibitor-1] | 1.34 °C | 2.06 °C | 3.1 °C | 0.55 °C | 2.31 °C | 1.18 °C | 3.89 °C | 0.83 °C | 0.03 °C | 1.36 °C
CC(C)NC(=O)COc1cccc(-c2nc(Nc3ccc4[nH]ncc4c3)c3ccccc3n2)c1 | 0.42 °C | 0.09 °C | 0.99 °C | 0.46 °C | 1.95 °C | 1.23 °C | -0.3 °C | 0.33 °C | -0.24 °C | 1.34 °C
Cc1cc(Nc2ncnc3ccc(NC4=NC(C)(C)CO4)cc23)ccc1Oc1ccn2ncnc2c1 [Irbinitinib (ARRY-380, ONT-380)] | 0.46 °C | -5.11 °C | 0.3 °C | -0.06 °C | -1.49 °C | -0.98 °C | -4.96 °C | -0.78 °C | -3.07 °C | 1.03 °C
CCN1CCN(Cc2ccc(C(=O)Nc3ccc(C)c(Oc4ccc5c(c4)CC(=O)N5)c3)cc2C(F)(F)F)CC1 | 0.03 °C | 1.85 °C | 2.1 °C | 0.59 °C | 0.51 °C | 1.73 °C | -0.14 °C | 0.94 °C | 0.25 °C | 1.08 °C
